Sampled rows, rich in hits. Any-hit rate of the full collection: about 1.2%.
rTrxR1 inhibitor – rat TrxR1 inhibition; recombinant rTrxR1, NADPH fluorescence consumption, selenite substrate; hit rate 1% among 390,000; Potency, µM (highest dose often 114 µM), for inactives: at the highest dose activity change, negative = inhibition, most hits filed as inhibitors; note: potency is the fitted concentration of half-maximal effect; nearly all actives have a fitted effect of over 65% in size
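Rat TrxR1 (90 nM in the dispensed reagent) was pre-reduced with 400 uM NADPH for 5 min at room temperature, then incubated with compound for 15 min. After 400 uM selenite was added, NADPH fluorescence (Ex 340/Em 450 nm) was followed for 8 min.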
PI4K2A block – inhibitors of human PI4K2A. purified PI4K2A, ADP-Glo luminescence, 1 h; stronger effect = lower value. hit rate 0.13% among 420,000. Q9BTU6. activity change, negative = inhibition, % at 76.9 µM; in the data active = activity change below about -50%; inconclusive = mostly about -30% to -49%;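 note: -100% = wells without enzyme as full effect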
Target sequence (Q9BTU6 whole entry, looked up): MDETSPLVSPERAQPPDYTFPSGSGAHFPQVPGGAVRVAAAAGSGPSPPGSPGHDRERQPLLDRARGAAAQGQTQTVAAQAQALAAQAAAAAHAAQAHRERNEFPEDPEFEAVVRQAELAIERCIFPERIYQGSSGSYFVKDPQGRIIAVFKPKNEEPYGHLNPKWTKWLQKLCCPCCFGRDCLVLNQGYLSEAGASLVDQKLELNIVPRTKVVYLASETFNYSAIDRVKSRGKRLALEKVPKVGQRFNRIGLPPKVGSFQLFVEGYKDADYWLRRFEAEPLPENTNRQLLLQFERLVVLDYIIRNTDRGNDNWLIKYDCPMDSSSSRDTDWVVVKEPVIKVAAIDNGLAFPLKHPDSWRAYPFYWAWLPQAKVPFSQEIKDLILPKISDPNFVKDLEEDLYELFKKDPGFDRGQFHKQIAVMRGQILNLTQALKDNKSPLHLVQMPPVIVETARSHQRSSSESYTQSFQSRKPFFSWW
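Compounds are screened against recombinant PI4K2A using PI as substrate and ATP, the latter dispensed at 300 microM. Reactions run one hour at ambient temperature before ADP-Glo detection; full inhibition defined by wells lacking enzyme.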
GALK inh – blocks human galactokinase activity; P51570; Purified GALK, Kinase-Glo residual ATP luminescence; Potency, µM (doses to about 57.5 µM), for inactives: at the top dose activity change, negative = inhibition, most hits filed as inhibitors; hit rate 0.007% among 270,000; note: potency is the fitted concentration of half-maximal effect
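Galactose (100 uM) and ATP (35 uM) were turned over by 5 nM GALK for 1 h at RT. Kinase-Glo Plus then converted the remaining ATP into a luminescent signal.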
PKM2 activator – PKM2 (human) enzyme activation; AID 1631; purified PKM2, Kinase-Glo ATP luminescence, activation; response scale: 0% is enzyme alone, no compound; hit rate 0.34% among 260,000; Potency, µM (series often up to 57.5 µM), for inactives: at the top dose activation, actives largely listed as activators; note: potency is the fitted concentration of half-maximal effect; nearly all actives have a fitted effect of over 55% in size
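Purified hPK-M2 (>95% pure) converted ADP (0.1 mM final) to ATP with 0.5 mM PEP in 50 mM imidazole pH7.2, KCl, MgCl2, Tween 20, BSA; 1 h at room temperature. ATP detected by Kinase-Glo luminescence.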
TrxR1 substrate – is turned over as a substrate by rat TrxR1 | purified TrxR1 substrate turnover, NADPH consumption readout | O89049 | Potency, µM (top dose mostly 114 µM), without a hit: at the highest dose activity change, negative = substrate turnover | hit rate 0.01% among 390,000; note: potency is the fitted concentration of half-maximal effect; nearly all actives have a fitted effect of over 50% in size
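Rat TrxR1, dispensed at 90 nM, was prereduced with 400 uM NADPH (final) for 5 min at ~22 deg C, then incubated with compound 15 min before 400 uM selenite. A first-read NADPH fluorescence drop versus no-compound background flagged substrates.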
An asterisk follows results filed as active; u = inconclusive; x = no result shown; [ ] = dose if it differs, or a comment. Unless noted, calls come from the whole dose curve; as a rule, active = well fitted curve in the direction sought with a large enough effect; inconclusive = small, poorly fitted or top-dose-only effect, or another doubt; inactive = no such curve, though single readings can be large; an effect the other way counts as inactive or inconclusive. Unless noted, % is set by controls: 0 for no effect and ±100 for the full control effect.

SMILES	rTrxR1 inhibitor	PI4K2A block	GALK inh	PKM2 activator	TrxR1 substrate
O=S(=O)(c1ccccc1)c1nc(-c2ccc(F)cc2)oc1N1CCCCCC1	16%	5	x	x	-4%
C=C1c2cccc(OC)c2O[C@H](C(=O)OCC)[C@@H]1CC(CC)CCCC (stereo partly specified)	-19%	-2	x	x	-6%
CCOC(=O)C1CCN(c2nc(N)c3c(N)nc(SCC(=O)O)cc3c2C#N)CC1	-32%	u	u	10µM*	26%
CCCOc1ccc(NC(=O)CC2C(=O)N(c3cccc(OC)c3)C(=O)N2Cc2cccs2)cc1 (stereo unspecified)	15%	-2	x	x	-3%
CCOC(=O)/C=C/C(=O)N1CCc2ccccc21	u	-3	3%	-15%	-13%
Cc1ccnc(SCc2cc(=O)c(OC(=O)c3ccc(C#N)cc3)co2)n1	x	-3	x	x	x
CN1c2cc3c(cc2N=C(c2ccc(C(=O)O)cc2)c2ccccc21)C(C)(C)CCC3(C)C	x	x	x	-3%	x
COc1ccc(N2CSC3=C(C#N)C(c4cc(OC)ccc4OC)CC(=O)N3C2)c(OC)c1 (stereo unspecified)	14µM*	-27	1%	-12%	0%[57.1 µM]
CCOc1ccc(N2C(=O)CC(N3CCN(c4ccc(Cl)cc4)CC3)C2=O)cc1 (stereo unspecified)	40µM*	-7	4%	-3%	14%[2.29 µM]
CC(=O)N1CCc2c(sc3c2c(=O)n(-c2ccc(C)cc2)c(=O)n3Cc2c(F)cccc2Cl)C1	5%	-2	x	x	1%
Cc1occc1-c1nnc(SCC(=O)Nc2ccncc2)n1-c1ccccc1	x	3	x	x	x
O=C1C=CC(=O)N1c1cccc2cccnc12	56µM*	-21	x	x	13%
CC(=O)Nc1ccc(Sc2ccc([N+](=O)[O-])o2)cc1	4.5µM*	12	x	x	-1%
O=C(CSc1ccccc1)N1CCN(S(=O)(=O)c2cccs2)CC1	23%	0	5%	1.1µM*	0%
O=c1[nH]c(N/N=C\c2ccc3c(c2)OCO3)nc2ccccc12	14%	-2	3%	-14%	-3%
Cc1nnnn1/C(=C\c1ccccc1)C(=O)OCC(=O)NC(C)(C)C	50µM*	-5	-2%	20%	-3%
CCN(CC)/[N+]([O-])=N/Oc1ccc([N+](=O)[O-])cc1[N+](=O)[O-]	14µM*	x	x	x	-11%
Cn1ccs/c1=N\S(=O)(=O)c1ccc(Br)cc1	-2%[57.1 µM]	9	-4%	16µM*	8%[57.1 µM]
CC1CCCC(NC(=O)NC(=O)CCl)C1C (stereo unspecified)	7.9µM*	2	0%	-8%	0%
CCCC[C@H]1C2CC(OC(=O)Nc3ccc4c(c3)OCO4)C(C2)[C@H]2CCCCN21 (stereo partly specified)	x	4	x	x	x
CN(Cc1ccccc1)S(=O)(=O)c1cccc(C(=O)OCc2ccc(Oc3ccccc3)cc2)c1	x	2	x	x	x
CCn1c(=S)[nH]c2ccccc21	89µM*	-19	-1%	3%	529%
CCOC(=O)COc1ccc(Br)cc1/C=C\c1[nH]c(=O)[nH]c(=O)c1[N+](=O)[O-]	45µM*	-28	-7%	-3%	-9%
COc1cc2c(cc1OC)C(COc1ccc3c(C)cc(=O)oc3c1)N(C(=O)c1cccc(C)c1)CC2 (stereo unspecified)	-3%	-16	x	x	20%
CCN1CCCC1CN (stereo unspecified)	x	0	x	x	x
SMILES	rTrxR1 inhibitor	PI4K2A block	GALK inh	PKM2 activator	TrxR1 substrate
Cc1ccc(CN(C)C(=O)c2ccc3c(c2)NC(=O)CS3)o1	18µM*	-2	0%	u	-2%
COc1cc(/C=C/C(=O)OCC(=O)Nc2cc(C)c(C)cc2[N+](=O)[O-])ccc1O	10%	5	-2%	0%	3%
N#Cc1ccc(CSc2nnc(Cc3cccs3)n2Cc2ccco2)cc1	40µM*	-8	0%	u	-5%
CCN1CCOC(=O)C1CC(=O)Nc1cc(Cl)ccc1C (stereo unspecified)	11µM*	-3	x	x	4%
COC(=O)c1sccc1NC(=O)Nc1cc(OC)ccc1OC	12%	3	0%	-5%	3%
CCOC(=O)C(C)(C)Sc1ncnc2nc[nH]c12	23%	6	-3%	0%	11%
Cc1cc(C)n(-c2cc(N3CCN(S(=O)(=O)c4ccc5ccccc5c4)CC3)ccc2[N+](=O)[O-])n1	25%[57.1 µM]	2	0%	1%	-5%[57.1 µM]
O=[N+]([O-])c1ccc(O/N=[N+](\[O-])N2CCN(c3ccccc3)CC2)c([N+](=O)[O-])c1	32µM*	x	x	x	-7%
c1cc(C(c2nnnn2C2CCCC2)N2CCOCC2)ccn1 (stereo unspecified)	14µM*	-4	1%	-3%	7%
CCCC(=O)NC(=S)Nc1cccc(NC(=O)c2ccccc2)c1	22µM*	-2	-1%	-16%	-2%
CCC(C)NC(=O)c1ccc2c(c1)N=C(C)c1cc(C)ccc1S2 (stereo unspecified)	-4%	-4	x	x	-4%
COc1ccc(-c2cc3ccc(OC(C)C(=O)O)cc3oc2=O)cc1 (stereo unspecified)	71µM*	1	1%	-5%	880%
Cc1c(Cc2ccccc2)c(=O)oc2c(O)c(O)ccc12	16%[57.1 µM]	2	3%	20µM*	4%[57.1 µM]
O=C(NC1CC(=O)N(c2ccc(F)cc2)C1)C1CC1 (stereo unspecified)	12%[57.1 µM]	-2	x	x	-4%[57.1 µM]
O=c1nccc(N/N=C/c2ccccc2O)[nH]1	-15%	-53*	14%	x	-10%
C[C@H]1/C=C/CC(=O)N[C@@H](c2ccccc2)[C@@H](C)/C=C/CC(=O)N[C@H]1c1ccccc1	x	5	x	x	x
COC(=O)C1CN(Cc2cn(CCOC(C)=O)nn2)CCS(=O)(=O)N1Cc1ccc(Cl)cc1 (stereo unspecified)	x	-10	x	x	x
CC1CN(S(=O)(=O)c2ccc(C(=O)Nc3nc(-c4cc5ccccc5o4)cs3)cc2)CC(C)O1 (stereo unspecified)	21%	-3	-2%	-2%	32%
CCN(CC)c1ccc(C2Nc3cccc4cccc(c34)N2)cc1	2%	-4	6%	-4%	0%
Cc1nc([N+](=O)[O-])c(Br)n1Cc1ccccc1	16µM*	5	0%	-4%	0%
Oc1c(C(Nc2ccccn2)c2cccnc2)cc(Cl)c2cccnc12 (stereo unspecified)	13µM*	-3	3%	3%	-8%
COC(CN(C(=O)CCl)C(C(=O)NC1CCCCC1)c1ccccc1C)OC (stereo unspecified)	40µM*	18	4%	-1%	2%
Cc1ccc(-n2nc(-c3ccco3)cc2C(=O)O)cc1	u	2	4%	-1%	4%
O=C(Cc1ccccc1)Nc1sc2c(c1C(=O)Nc1ccccc1)CCCCC2	40µM*	-5	x	x	-4%
CC(S(=O)(=O)c1ccccc1)S(=O)(=O)c1ccccc1	x	-3	x	x	x
CCCCCCCCCCCCCCCCOC(=O)N1CCN(/[N+]([O-])=N/Oc2ccc([N+](=O)[O-])cc2[N+](C)=O)CC1	-31%	x	x	x	12%[0.457 µM]

Screening data (PubChem BioAssay)
